Source: PubChem BioAssay (NCI)
About 83,000 compounds went through this panel and 20% of them were active in at least one assay; those are over-represented in the sample as a whole.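 Cell lines were cultured in 96-well plates, exposed to a single compound concentration, and assessed for percent growth 48 hours later.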 Values without a mark were called inactive. Active and inactive are the calls of the source. The calls were made as follows: active = growth percent below 10; inactive = the rest.

What was measured:
Experiment in all cases: NCI-60 one-dose screen, 48 h (100 = growth as untreated, 0 = no growth, -100 = all killed)
Conditions in all cases: 10 µM unless noted
DU-145 prostate = test system: DU-145 prostate
K-562 leukemia = test system: K-562 leukemia
MALME-3M melanoma = test system: MALME-3M melanoma
MDA-MB-231 breast = test system: MDA-MB-231 breast
RXF 393 renal = test system: RXF 393 renal
SF-268 CNS = test system: SF-268 CNS
SF-295 CNS = test system: SF-295 CNS
SF-539 CNS = test system: SF-539 CNS
UACC-257 melanoma = test system: UACC-257 melanoma
M14 melanoma = test system: M14 melanoma
HCT-15 colon = test system: HCT-15 colon
HT29 colon = test system: HT29 colon
SNB-75 CNS = test system: SNB-75 CNS
SNB-19 CNS = test system: SNB-19 CNS
U251 CNS = test system: U251 CNS
PC-3 prostate = test system: PC-3 prostate
SK-MEL-5 melanoma = test system: SK-MEL-5 melanoma
UACC-62 melanoma = test system: UACC-62 melanoma
LOX IMVI melanoma = test system: LOX IMVI melanoma
SK-MEL-28 melanoma = test system: SK-MEL-28 melanoma

SMILES	growth (DU-145 prostate)	growth (K-562 leukemia)	growth (MALME-3M melanoma)	growth (MDA-MB-231 breast)	growth (RXF 393 renal)	growth (SF-268 CNS)	growth (SF-295 CNS)	growth (SF-539 CNS)	growth (UACC-257 melanoma)	growth (M14 melanoma)	growth (HCT-15 colon)	growth (HT29 colon)	growth (SNB-75 CNS)	growth (SNB-19 CNS)	growth (U251 CNS)	growth (PC-3 prostate)	growth (SK-MEL-5 melanoma)	growth (UACC-62 melanoma)	growth (LOX IMVI melanoma)	growth (SK-MEL-28 melanoma)
O=S(=O)(Nc1ccsc1-c1nc(-c2ccccc2)no1)c1cc(Cl)cc(Cl)c1	101%	105%	99.6%	102%	101%	92.8%	98.3%	91.4%	85.8%	92.1%	91.9%	98.5%	73%	98.8%	97.8%	86.7%	93.5%	83.6%	96.5%	88.2%
NC(=O)c1c(NC(=O)c2ccccn2)sc2c1CCC(=O)C2	91.5%	10.1%	49.4%	7.89% (active)	21.5%	21%	66.3%	1.9% (active)	46.9%	22.5%	13.4%	68%	-1.34% (active)	42.7%	13.6%	10.7%	-19.5% (active)	-3.06% (active)	21.6%	39.9%
CNCCNc1nc2ccccc2c2c(=O)c3cc(F)ccc3oc12	48.6%	56%	86.3%	39.2%	59.2%	58.2%	75.4%	58.9%	99.4%	86.8%	49.1%	24.5%	56.8%	57.9%	50.2%	46.9%	73.3%	85%	44.6%	84.5%
CCOC(=O)c1c(C)nc2c(c1N)/C(=C/c1cc(OC)c(OC)c(OC)c1)C(=O)N2c1ccc(OC)cc1	16.3%	23.4%	76%	67%	87.2%	45.9%	88.1%	80.2%	73.6%	43.6%	31.3%	26.2%	73.9%	47.9%	43.6%	50.1%	69.5%	67.3%	14.6%	70.2%
O=C(NCCN1CCC(O)CC1)c1cc2c(o1)C(=O)c1ccccc1C2=O	-97.6% (active)	2.8% (active)	-99.2% (active)	-24.6% (active)	-99% (active)	-54.8% (active)	-96.2% (active)	-97.5% (active)	-86.9% (active)	-85.3% (active)	-80.8% (active)	-5.34% (active)	-98.5% (active)	-98.1% (active)	-88.1% (active)	-28.4% (active)	-99.2% (active)	-89.4% (active)	-89.3% (active)	-74.3% (active)
CCNCCNc1cc(-c2ccc(C(=O)OC)cc2)c(C#N)c2nc3ccccc3n12	38.1%	2.65% (active)	88.5%	0.164% (active)	16%	30.8%	-62.1% (active)	-80.1% (active)	53.1%	31.5%	45.8%	4.67% (active)	-38.2% (active)	41.8%	-29% (active)	54.1%	71.6%	-17.7% (active)	-53.4% (active)	17%
O=C1N(c2ccccc2)C(=S)N[C@]12[C@H](c1ccccc1)C1CCCN1[C@]21C(=O)NC2C=CC(Cl)=C[C@H]21 (stereo not given in full)	103%	81.5%	97%	88.4%	100%	101%	103%	103%	69.8%	81.9%	100%	82.6%	96.6%	101%	85%	47.8%	93.1%	82.7%	100%	117%
CCN(CCO)CC(=O)c1cc(Cl)cc(Cl)c1Cl	103%	99.2%	98.2%	103%	93.7%	97.5%	97.8%	104%	102%	99.2%	101%	81.8%	95.3%	105%	101%	84%	105%	98.3%	99.6%	111%
COc1cc(CNC(=O)/C=C/C=C/c2ccc3c(c2)OCO3)ccc1OCc1cn(-c2ccc(Cl)c(Cl)c2)nn1	-32.3% (active)	5.49% (active)	-54.7% (active)	5.5% (active)	-24% (active)	18%	-39% (active)	74.4%	-17.4% (active)	-30.4% (active)	-49.9% (active)	5.61% (active)	-36.8% (active)	20.5%	-57.5% (active)	-11% (active)	-41.1% (active)	-46.7% (active)	11.6%	6.52% (active)
Cc1[nH]c(-c2nc3ccccc3[nH]2)c(C)c1C(=O)N1CCOCC1	107%	106%	95.7%	83.7%	93.6%	99.5%	96%	96.2%	94.1%	95%	95.5%	98.3%	87.8%	88.7%	100%	98.8%	98.8%	90%	97.4%	105%
COc1ccc(-c2cc(-c3cc(OC)ccc3OC)[nH]c(=O)c2C#N)cc1	74.2%	25.4%	52.4%	55.4%	71.1%	60.3%	31%	50.3%	59.3%	29.1%	62.8%	38.1%	56.4%	68.1%	39.5%	72.6%	40.1%	47.7%	44.6%	74.8%
O=C1C2=C(CCN(Cc3ccccc3)C2)N2CCN=C2N1Cc1ccc(C(F)(F)F)cc1	33%	29.4%	30.4%	-9.28% (active)	54%	39.2%	-10.8% (active)	40.8%	15.5%	37.2%	13%	31%	38.1%	27.7%	21.8%	20.3%	14.2%	18.4%	29.2%	47.1%
CC(=O)C(C(C)=O)c1nc2sc3cc(Cl)ccc3n2c(=N)c1C#N	97.4%	85.2%	95.2%	51.9%	109%	77.7%	98.4%	95.5%	108%	97.2%	94.2%	92.4%	41.2%	78.8%	82.3%	65.2%	74.6%	61.6%	79.7%	103%
